Assay outcomes from PubChem.
Pf apPOL inh – Pf-apPOL DNA polymerase inhibition; Recombinant Pf-apPOL, molecular beacon fluorescence, 1.5 h; inhibition, % at 10 µM; hit rate 0.25% among 210,000; AID 1794808
mHTT-CaM PPI inh – disrupts binding of mutant huntingtin to calmodulin. inhibition, % at 15 µM. AlphaScreen His-mHTT/GST-CaM binding, luminescence. AID 1671202. P42858. hit rate 3.6% among 190,000
Each line names hits and unclear results; the compound was inactive in the other large screens; ! = not active in a repeat. This is a sample that favours compounds with a hit; in the whole collection about 3.5% have one here. Rule as the data show it: active = inhibition above about 50%; inactive = the rest.

O=C(c1ccc(Cl)cc1)c1cn[nH]c1-c1ccccc1O	mHTT-CaM PPI inh 95
Oc1c(CN2CCCCC2)cc(CN2CCCCC2)nc1-c1ccccc1	none
O=C(Cc1cccs1)N1CCCC1c1ccc(Cl)cc1 (centres undefined)	none
Cc1oc(C(=O)NCc2ccccc2Cl)cc1S(=O)(=O)N1CCOCC1	none
Cc1cc(C2CCCN2C(=O)Nc2cccc(Cl)c2C)on1 (centres undefined)	none
O=C(c1ccc(-c2cccs2)s1)N1CCN(C2c3ccccc3-c3ccccc32)CC1	none (no result: mHTT-CaM PPI inh)
Cc1nc(NC(=O)C2CCCN(c3ccc(-n4cccn4)nn3)C2)sc1C (centres undefined)	mHTT-CaM PPI inh 94
CCCN1C(=O)/C(=C\c2nc3ccccc3c(=O)n2CC)c2ccccc21	none
Cc1cc(C)c(S(=O)(=O)N=C2C=CC(=O)C(Br)=C2)cc1C	mHTT-CaM PPI inh 58.0
COc1ccc(C(=O)COc2ccc3c(c2)OC(=CC2=Cc4ccccc4OC2)C3=O)cc1OC	mHTT-CaM PPI inh 58
O=C1c2ccccc2C(=O)c2c1oc1c3c(ccc21)OCN(CCc1ccccc1)C3	mHTT-CaM PPI inh 61
COc1cc2c(cc1OC)C(COc1ccc(F)cc1)N(C(=O)c1cccc(F)c1)CC2 (centres undefined)	mHTT-CaM PPI inh 76.0
COc1ccc(-c2cc(-c3ccccc3)nc(NN)n2)cc1OC	mHTT-CaM PPI inh 63.0
Cc1sc2ccn(CC(C)C)c(=O)c2c1C(=O)N1CCCC(C)C1 (centres undefined)	none
Cn1c2ccccc2c2nnc(SCC(=O)Nc3cccc(F)c3)nc21	none
CCCCOC(=O)C1C2C=CC3(CN(c4cccc(C)c4)C(=O)C13)O2 (centres undefined)	none
Cc1ccc2[nH]c3c(c2c1)CC(NC(=O)CC(C)C)CC3 (centres undefined)	mHTT-CaM PPI inh 92.6
CCn1cc2c3c(cccc31)CN(C(=O)Nc1cccc(C)c1)CC2	none
C[C@@H](c1ccccc1)N1C[C@@H](COCc2ccccc2)Oc2cc(N3CCC[C@H]3C(N)=O)ccc2S1(=O)=O	none
OC(COCc1ccc2c(c1)OCO2)CN1CCN(c2ccccc2F)CC1 (centres undefined)	none
C=CCn1c(C2CCCO2)nc2ccccc21 (centres undefined)	none
O=C(c1cccc(Cl)c1)N1CCC(n2c(-c3ccco3)nc3cccnc32)C1 (centres undefined)	mHTT-CaM PPI inh 51
O=C(NCCc1ccccc1)C1CC(=O)N(CCc2c[nH]c3ccc(Cl)cc23)C1 (centres undefined)	mHTT-CaM PPI inh 90
Cc1ccc(O)c(C2NC(=O)c3c(sc(C)c3C)N2)c1 (centres undefined)	mHTT-CaM PPI inh 72
CC(C)N1Cc2cc(C(=O)NCCC3=CCCCC3)sc2C1	none
CC(C)C(=O)Nc1ccc(NC(=O)COc2ccccc2Cl)cc1	none
CCOc1cc2c(c([N+](=O)[O-])c1)NC(c1ccc([N+](=O)[O-])cc1)C1CC=CC21 (centres undefined)	mHTT-CaM PPI inh 50
N#Cc1c(N)nc(SCC(=O)c2ccccc2)c(C#N)c1-c1ccc(O)cc1	mHTT-CaM PPI inh 62
O=[N+]([O-])c1cccc(C2Nc3c(Cl)cccc3C3C=CCC32)c1 (centres undefined)	mHTT-CaM PPI inh 75!
COc1ccc(C2=NN(C(=O)CCC(=O)O)C(c3ccc(Br)cc3)C2)cc1 (centres undefined)	none
Cc1cccc(NC(=O)N2CCCC2c2ccccc2C)c1 (centres undefined)	none
O=[N+]([O-])c1ccc(C2Nc3ccccc3-c3nc4ccccc4n32)cc1 (centres undefined)	mHTT-CaM PPI inh 54
CCCn1cc2c3c(cccc31)CN(C(=O)Nc1cccc(OC)c1)CC2	none
Cc1ccnc(NC(=O)C2CC(=O)N(c3ccc(Br)cc3)C2)c1 (centres undefined)	none
COc1cccc(CNC(=O)N2CCCC2c2cc(C(C)C)no2)c1 (centres undefined)	none
COc1ccc(C2C(C(=O)Nc3ccccc3)=C(C)Nc3nc(-c4ccccc4)nn32)c(OC)c1 (centres undefined)	none
CCC1CN2C=NC(N3CCN(C(=O)c4ccc(C)s4)CC3)=CC2=N1 (centres undefined)	none
COc1ccc(Cl)cc1NC(=O)N1CCN(CCc2ccccc2)CC1	none (no result: mHTT-CaM PPI inh)
COc1ccc(CNc2ccc(C)c(C)c2)c(OC)c1	mHTT-CaM PPI inh 58
CCOc1ccc(S(=O)(=O)N(Cc2cccs2)Cc2cccn2C)cc1F	none
O=C(c1ccc(Br)o1)N1CCCC(c2nnc(-c3ccccc3)o2)C1 (centres undefined)	none
CC(=O)Nc1ccc(Oc2c(F)c(F)nc(N3CCCC3)c2F)cc1	none
O=c1cc(C(F)(F)F)[nH]n1-c1ccccc1	none (no result: mHTT-CaM PPI inh)
CC(=O)N1CCc2ccccc2C1C(=O)N1CCN(c2ccc(F)cc2)CC1 (centres undefined)	none
COc1ccc2cccc(NC(=O)c3ccco3)c2n1	none
CCC1=NN(C(=O)c2ccccc2)C(O)(c2ccc(Br)cc2)C1 (centres undefined)	none
O=C1NN(c2cccc(Br)c2)C(=O)/C1=C/c1ccc(O)cc1	none
O=C(CCn1c(=O)[nH]c2ccsc2c1=O)NCCc1c[nH]c2ccccc12	none
COc1ccc(S(=O)(=O)N=C2C=C(Nc3ccccc3)C(=O)c3ccccc32)cc1	mHTT-CaM PPI inh 88
CCC1Sc2ccccc2N(CC(=O)NC2CCCCC2C)C1=O (centres undefined)	none
O=C1S/C(=C\c2ccccc2Cl)C(=O)N1c1ccc(O)cc1	mHTT-CaM PPI inh 74
COc1cc2c(c([N+](=O)[O-])c1)NC(c1ccc(Br)cc1)C1CC=CC21 (centres undefined)	none
CCCn1c(=O)c(N2CCC(NC(=O)NCc3cccc(F)c3)CC2)nc2ccccc21	none
O=C(CC(c1ccccc1)c1ccccc1)N1CCN(c2cccc(Cl)c2)CC1	mHTT-CaM PPI inh 84.5
CCOCCCNC(=O)c1ccc2c(c1)NC(=O)C(N1CCOCC1)S2 (centres undefined)	none
COCCC1CCN(C(=O)CN(C)C(=O)Cc2cccs2)CC1	none
O=C(O)c1cnn2cccnc12	none
O=c1c2ccccc2nc2c3ccccc3c(NCc3cccnc3)nn12	mHTT-CaM PPI inh 80
Cc1oc(C2CCN(C(=O)c3c(F)cccc3Cl)CC2)nc1C(=O)N1CCCC1	none
COc1cc(OC)cc(N2CCN(Cc3ccccc3)C(C)C2=O)c1 (centres undefined)	none
COc1cc([N+](=O)[O-])cc2[nH]c(-c3ccccc3)cc12	none
COc1ccccc1C1C2=C(CCCC2=O)Nc2ncnn21 (centres undefined)	none
Cn1cccc1-c1cc2n(n1)CCCN2C(=O)CCC(=O)Nc1ccc(F)cc1Cl	none
CC(C(=O)NC1CC1)C1CCN(S(=O)(=O)c2ccc(Cl)s2)CC1 (centres undefined)	none
CCOC(=O)NC(=S)c1ccc(OC)cc1	none (no result: mHTT-CaM PPI inh)
CCCOc1nccnc1N1CCC(N(C)C(=O)c2cnccn2)C1 (centres undefined)	none
CCOc1cc(/C=C(\C#N)c2nn(CCO)c(N)c2C#N)cc(I)c1OC	mHTT-CaM PPI inh 52
OC(COCC1CC2CCC1C2)CN1CCc2ccccc2C1 (centres undefined)	none
CC1=NOC(=O)/C1=C/c1ccc(OCc2cccc(F)c2)c(Cl)c1	none
O=C1c2ccccc2-c2cc(Cl)nc3ccc(Cl)c1c23	none
CCCC(=O)NC(c1ccco1)c1cc(Cl)c2cccnc2c1O (centres undefined)	none
C=CCN1C(=O)NC(c2ccc(Cl)cc2)C(C(=O)NC)=C1C (centres undefined)	none
COC(=O)c1ccc(Oc2c(C)oc3c4c(ccc3c2=O)OCN(Cc2ccccn2)C4)cc1	mHTT-CaM PPI inh 100.1
Cc1noc(-c2cccnc2N2CCCN(C(=O)c3ccc(C(C)(C)C)cc3)CC2)n1	none
